Bioassay records from PubChem BioAssay.
RE007 growth inh: less growth of the S. pombe RE007 Vpr strain; S. pombe RE007 Vpr strain, BacTiter-Glo ATP luminescence, 24 h; Potency, µM (titrated, usually from 92.2 µM), for the others: at the highest dose activity change, negative = less growth, usual class: inhibitors; actives 0.21% (n = 360,000); active = well fitted falling curve with a large enough effect; inconclusive = small, poorly fitted or top-dose-only effect; inactive = no such curve, though single readings can be large or run the other way; note: % is set by controls: 0 for no effect and ±100 for the full control effect; nearly all actives have a fitted effect of over 50% in size
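Fission yeast RE007 carrying one integrated HIV-1 vpr copy, seeded at OD 0.01 in PMG+AL medium with 23 nL pinned compound. Grown 24 h at 30 degrees; viability read by BacTiter-Glo luminescence after 5 min.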
Pf growth 96h: P. falciparum growth inhibition at 96 hour, primary screen for plastid delayed-death inhibitors. P. falciparum luciferase reporter growth, 96 h. Potency, µM (series often up to 28.7 µM), for the others: at the top dose activity change, negative = inhibition, hits mostly inhibitors. actives 6.9% (n = 320,000). AID 504834; note: % is set by controls: 0 for no effect and ±100 for the full control effect
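Delayed-death screen, second-generation endpoint: infected erythrocytes, 2% hematocrit, 0.05% parasitemia final; 96 hours at 37 C, 5% CO2; luciferase detection reagent; luminescence decrease equals reduced growth.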
SARS PLP yeast: inhibitors of SARS-CoV papain-like protease in yeast. AID 485353. Potency, µM (series often up to 32.9 µM), for inactives: at the highest dose activity, positive = growth rescue, hits mostly activators. S. cerevisiae expressing SARS-CoV PLpro, growth rescue. actives 0.19% (n = 330,000); calls by dose curve; note: 0% is about no effect; nearly all actives have a fitted effect of over 55% in size
NS1 function inh: inhibitors of influenza NS1 protein function; Potency, µM (series often up to 46.1 µM), inactives show at the top dose activity, positive = more growth; actives 0.4% (n = 270,000); calls by dose curve; note: actives are rising curves; nearly all actives have a fitted effect of over 50% in size
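Recovery from NS1-induced slow growth read by OD600 in budding yeast switched to galactose assay medium (pH 6.0, -URA) at 1:100 dilution. Compound 23 nl per well; the matching strain lacking NS1 serves as control.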
Pf growth 48h: P. falciparum growth inhibition at 48 hours (one generation); Potency, µM (titrated, usually from 28.7 µM), for inactives: at the highest dose activity change, negative = inhibition, usual class: inhibitors; P. falciparum luciferase growth in erythrocytes, 48 h; actives 5.9% (n = 310,000); note: % is set by controls: 0 for no effect and ±100 for the full control effect
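Cell-based growth assay: transgenic P. falciparum expressing firefly luciferase, cultured in red cells within RPMI 1640 containing 0.5% w/v Albumax, 24 mM bicarbonate and gentamycin. A drop in luciferase activity indicates inhibition.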
An asterisk follows results filed as active; ? = inconclusive; nt = no result shown; ! = a repeat was not active; [ ] = remark or other dose. A selection: hits, their analogues and other compounds. The true share with any hit is near 9.5%. Unless noted, calls come from the whole dose curve; as a rule, active = well fitted inhibition curve with a large enough effect; inconclusive = small, poorly fitted or top-dose-only effect, or another doubt; inactive = no such curve, though single readings can be large or run the other way. Potency is the fitted concentration of half-maximal effect.

SMILES | RE007 growth inh | Pf growth 96h | SARS PLP yeast | NS1 function inh | Pf growth 48h
COc1ccc(Br)cc1CN1CCC(N2CCCC2)CC1 | -1% | ? | 3% | 5% | 9.3µM*
CC(CCc1ccccc1)N1CCN(Cc2ccccc2)CC1 (stereo unspecified) | 15% | 12µM* | -3% | 20% | 26%
O=C(CCNS(=O)(=O)c1ccccc1F)N1CCN(C/C=C/c2ccccc2)CC1 | 0% | ? | 2% | nt | -6%
CN(C)CCNC(=O)c1nn(C)c2c1CCc1ccccc1-2 | 2% | ? | 0% | 6% | 17%
O=C(NCc1ccccn1)c1cccc(S(=O)(=O)N2CCCCC2)c1 | 5% | ? | -1% | nt | -14%
O=C(Nc1cccc2ccccc12)c1ccc([N+](=O)[O-])o1 | ? | 5.2µM* | -31% | -142% | ?
Cn1cc(CC(=O)N2CCN(c3ccccc3F)CC2)c2ccccc21 | 8% | ? | 10% | -46% | nt
CCCN(c1ccccc1C(=O)O)S(=O)(=O)c1ccc2c(c1)n(C)c(=O)n2C | 6% | 0.83µM* | -1% | 3% | -17%
COc1ccc(C2CC(c3cccs3)=NN2C(=O)CSc2nc(=O)n3ccc(C)cc3n2)cc1 (stereo unspecified) | 15% | ? | 5% | nt | 12µM*
NC1=NCC2c3ccccc3Cc3ccccc3N12 (stereo unspecified) | nt | 6.7µM* | nt | nt | ?
O=C(OC1C[C@@H]2CC3C[C@H](C1)N2CC3=O)c1c[nH]c2ccccc12 (stereo partly specified) | nt | 13µM* | nt | nt | 13µM*
CC(C)CCNC(=O)c1ccc(-n2cnc3cccnc32)cc1 | 4% | 29% | 0% | -2% | -17%
CCc1noc(C)c1C(=O)Nc1cc(S(=O)(=O)N2CCCCC2)ccc1N(C)C | 33% | ? | -22% | nt | ?
NC(N)=N/N=C/c1c(Cl)cccc1Cl | -6% | 3.7µM*! | 0% | -8% | 13µM*
CCOC(=O)N1CCN(CC(O)COc2ccc3c(c2)CCC3)CC1 (stereo unspecified) | 6% | -14% | 1% | -7% | 15%
Cc1ccc(NC(=O)Cc2ccc3c(c2)OCCO3)cc1S(=O)(=O)N1CCCCC1 | 11% | 5.2µM* | 0% | 11% | 171%
CC(=O)C1=CCC(c2ccccc2)N(Cc2ccccc2)C1 (stereo unspecified) | -10% | nt | nt | nt | nt
Cc1ccccc1NS(=O)(=O)c1ccc2[nH]cc(C(=O)NCCCN3CCOCC3)c(=O)c2c1 | -1% | -9% | 3% | -7% | 4.1µM*
CCN(CC)S(=O)(=O)c1ccc(N2CCOCC2)c(NC(=O)c2ccccc2)c1 | -2% | ? | 16% | -27% | ?
C=CCn1c(SCC(=O)Nc2ccc(F)cc2F)nc2c([nH]c3ccccc32)c1=O | -12% | 9% | 2% | -12% | 3%
CC(=O)/C(=C\c1ccccc1F)C(=O)c1ccccc1 | nt | nt | nt | -4% | nt
COc1ccc(C(CNC(=O)c2cccc(S(=O)(=O)Nc3ccc(F)cc3)c2)N(C)C)cc1 (stereo unspecified) | -6% | 9.3µM* | 1% | nt | 12µM*
O=C(Nc1ccc(N2CCOCC2)cc1)c1ccc(Cl)c(S(=O)(=O)N2CCCCC2)c1 | 0% | ? | -1% | nt | 10µM*
CSc1ccc(C(=O)NC2CCSc3ccccc32)cc1 (stereo unspecified) | 5% | ? | 1% | -2% | -5%
CCOC(=O)c1c(C)c(C(=O)NCc2cccnc2)c(C)n1CC | -9% | 3.7µM* | -1% | -1% | -2%
SMILES | RE007 growth inh | Pf growth 96h | SARS PLP yeast | NS1 function inh | Pf growth 48h
Cc1nc(SCc2ccccc2C)n[nH]1 | -14% | -15% | -10% | -41% | 15%
COCC1CCCCN1C(=O)C1CCN(c2nc(-c3ccccc3)nc3c2CCC3)CC1 (stereo unspecified) | -1% | -24% | -3% | -16% | 9.3µM*
CCCCCCCCCCC[N+](C)(C)CC/C=C1/c2ccccc2Sc2ccc(Cl)cc21 | nt | ? | -3% | -89% | nt
c1ccc(CN2c3ccccc3-c3nc4ccccc4n3C2c2ccccn2)cc1 (stereo unspecified) | -3%[3.69 µM] | 4.1µM* | -15% | -110% | 7.4µM*
CCOC(=O)CNC(=O)Cn1c(C)cc2ccccc2c1=O | 4% | 13% | 0% | -30% | 0%
Cc1cc2c(c(=O)o1)C1O[C@](c3ccsc3)(Cc3cc(C#N)ccc31)O2 | nt | ? | -4%[6.58 µM] | ? | ?
